Experimental data taken from a collection of fitness landscapes (doi:10.1016/j.celrep.2020.107928).
Over roughly 81,000 sequences, “one-hybrid fitness for binding parS DNA” has its median near -0.17; the highest 2% begin near 0.51. This excerpt belongs to a sample that is enriched for the highest values.

B1: Caulobacter ParB omega fusion; a variant is named by its letters at X, in order, B8GW30 (parent)
chain: MESVVVGEPGMSEGRRGLGRGLSALLGEVDAAPAQAPGEQLGGSREAPIEILQRNPDQPRRTFREEDLEDLSNSIREKGVLQPILVRPSPDTAGEYQIVAGERAWRAAQRAGLKTVPIMVRELDDLAVLEIGIIENVQRADLNVLEEALSYKVLMEKFERTQENIAQTIGKSXSHVANXMRLLXLPDEVQSYLVSGELTAXHARAIAAAADPVALAKQIIEGGLSVRETEALARKAPNLSAGKSKGGRPPRVKDTDTQALESDLSSVLGLDVSIDHRGSTGTLTITYATLEQLDDLCNRLTRGI

Variants of: B1
Experiment: one-hybrid fitness for binding parS DNA (scaled: cognate 1, non-cognate 0); higher = stronger binding
Settings: with parS DNA site
In short: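 Fitness here means the log change in variant-to-wild-type read ratio between plasmids sequenced before and after selection. That scale was set so cognate equals 1 and non-cognate equals 0. The selection was a bacterial one-hybrid screen of Caulobacter ParB libraries, four specificity codons randomised, in E. coli USO carrying a HIS3 reporter with the site 19 bp from the promoter, grown 48 hours at 37°C on M9-minus-histidine with 0.1 mM IPTG and 5 mM 3-AT.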

Variant	one-hybrid fitness for binding parS DNA
RLLY	0.505
RLLK	≤ 0.2
RLSH	0.266
RLCY	0.485
RLHC	0.973
RLSC	0.98
RLSP	≤ 0.2
RLCR	≤ 0.2
RLCC	0.995
RLHD	≤ 0.2
RLLC	1
QRLD	≤ 0.2
GQHW	≤ 0.2
KKGT	≤ 0.2
PNTI	≤ 0.2
NASI	≤ 0.2
HCLN	≤ 0.2
TCIV	≤ 0.2
HMWR	≤ 0.2
YTVS	≤ 0.2
RLRN	0.432
RLYK	≤ 0.2
RLRQ	≤ 0.2
RLYC	1.01
RLRC	0.846

Variant	one-hybrid fitness for binding parS DNA
RLYR	0.23
WPPM	≤ 0.2
YLAL	≤ 0.2
RVYT	0.93
RVHT	0.927
RVRQ	≤ 0.2
RVSF	0.224
RVST	0.92
RVSK	≤ 0.2
RVRT	0.825
RVYK	≤ 0.2
RVHP	≤ 0.2
RVYF	0.25
RVHD	≤ 0.2
RVRK	≤ 0.2
GPPY	≤ 0.2
YVGI	≤ 0.2
QTHG	≤ 0.2
FAKY	≤ 0.2
LKTR	≤ 0.2
PGLR	≤ 0.2
RVQN	0.417
RVQT	0.913
RVLM	0.309
RVLQ	≤ 0.2

Variant	one-hybrid fitness for binding parS DNA
RVDH	≤ 0.2
RVLT	0.92
RVDT	0.741
RVWF	0.25
RVWT	0.886
RVQP	≤ 0.2
RVWR	≤ 0.2
RVDD	≤ 0.2
PFSC	≤ 0.2
GKMI	≤ 0.2
LFDL	≤ 0.2
TQEV	≤ 0.2
RKRY	0.422
FSIS	≤ 0.2
RVCM	0.382
RVNH	≤ 0.2
RVGN	0.451
RVGD	≤ 0.2
RVCT	0.926
RVNP	≤ 0.2
RVGT	0.924
RVNT	0.899
RVCY	0.462
PRGK	≤ 0.2
VWDG	≤ 0.2

Variant	one-hybrid fitness for binding parS DNA
IEKT	≤ 0.2
VALY	≤ 0.2
GQET	≤ 0.2
SLYK	≤ 0.2
GKPL	≤ 0.2
RHET	0.734
RAEI	≤ 0.2
RAET	0.68
RHEM	0.214
RCET	0.758
RHEK	≤ 0.2
RAEK	≤ 0.2
RPET	≤ 0.2
RRET	0.674
RDET	≤ 0.2
EKRG	≤ 0.2
SQQG	≤ 0.2
TPYC	≤ 0.2
VTLR	≤ 0.2
QKRV	≤ 0.2
QSKN	≤ 0.2
QNAM	≤ 0.2
EGGH	≤ 0.2
